Source: PubChem BioAssay (NCI)
This is part of a sample that, as a whole, favours compounds with a hit. Of some 83,000 tested, about 20% had one in any assay.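 How to read the values: 0–100, growth inhibition (40 = 60% inhibited); 0, no net growth; -100 to 0, cell death (-40 = 40% of starting cells died; -100 = all dead).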 A number with no mark means an inactive call. Activity calls are given as the source filed them. The calls were made as follows: active = growth percent below 10; inactive = the rest.

test system: IGROV1 ovarian; test: NCI-60 one-dose screen, 48 h (100 = growth as untreated, 0 = no growth, -100 = all killed); conditions: 10 µM unless noted

Structure (SMILES)	growth
COc1ccc([C@H]2[C@H](O)C(=O)N2c2cc(OC)c(OC)c(OC)c2)cc1Cl	22.8%
COc1cc2c3c(n(CCCNCC4CC4)c(=O)c2cc1OC)-c1cc2c(cc1C3=O)OCO2	56%
O=C(Cn1cc(CN2C(=O)c3ccc([N+](=O)[O-])cc3C2=O)nn1)Nc1ccccc1Br	97.5%
COc1ccc(NC(=O)Cn2cc(CN3C(=O)c4ccc([N+](=O)[O-])cc4C3=O)nn2)cc1	107%
COc1cc2c3c(n(CCCNC4CCCC4)c(=O)c2cc1OC)-c1cc2c(cc1C3=O)OCO2	-48.7% (active)
CS(=O)c1nccc(-c2c(-c3ccc(F)c(OCCc4ccccc4)c3)nc3sccn23)n1 (stereo not drawn)	17.7%
COc1cc2c3c(n(CCCNC4CCC4)c(=O)c2cc1OC)-c1cc2c(cc1C3=O)OCO2	-53.3% (active)
O=S(=O)(Nc1ccc(-n2cnc3cc(-c4ccc(O)cc4)ccc32)cc1)C1CC1	86%
N#Cc1ccc(S(=O)(=O)Nc2ccc(-c3cnc(N)[nH]3)cc2)cc1	108%
Cn1cc(-c2nn3cc(-c4cccnc4)nc3s2)c2cc(F)ccc21	74.5%
COc1ccc2oc3c4[nH]c5ccccc5c4c4c(c3c2c1)C(=O)N(O)C4=O	94.9%
COc1ccc(/C(C)=C(\c2ccc(Cl)cc2)c2ccc(OCCN)cc2)cc1	77.8%
COc1ccc2c(c1)c(-c1nn3c(=O)cc(-c4ccccc4)nc3s1)cn2C	54.3%
Cc1ccccc1/C=C/c1nn2c(-c3ccoc3C)nnc2s1	107%
Cn1cc(-c2nn3cc(-c4cccnc4)nc3s2)c2ccccc21	40.2%
COc1ccc(-c2cc(-c3cccc4ccccc34)n3c(n2)nc2ccccc23)cc1OC	52.3%
Cn1c2ccc(Br)cc2c2c3c(c4c5cc(F)ccc5oc4c21)C(=O)N(O)C3=O	63.5%
O=C(Cn1cc(CN2C(=O)c3ccc([N+](=O)[O-])cc3C2=O)nn1)Nc1ccc(F)cc1Cl	100%
O=C1c2c(c3c4ccc(Br)cc4oc3c3[nH]c4ccccc4c23)C(=O)N1CCO	43.4%

Structure (SMILES)	growth
CCOC(=O)CC(=O)CSC1=NC2C(NN1)N(C)C(=O)N2C (stereo not drawn)	91.2%
Cn1c2ccccc2c2c3c(c4c5ccc(Br)cc5oc4c21)C(=O)N(O)C3=O	69.7%
CCNCCCn1c2c(c3cc(OC)c(OC)cc3c1=O)C(=O)c1cc(OC)cnc1-2	32.3%
C=CCn1c(SCC(=O)Nc2cccc(C(=O)/C=C/c3cccc([N+](=O)[O-])c3)c2)nc2ccccc2c1=O	96.8%
COc1ccc2c(c1)oc1c3[nH]c4ccccc4c3c3c(c21)C(=O)N(O)C3=O	41.2%
COc1cc2c3c(n(CCCN4CCC[C@H]4C(N)=O)c(=O)c2cc1OC)-c1cc2c(cc1C3=O)OCO2	33.7%
C=CCn1c(SCC(=O)Nc2cccc(C(=O)/C=C/c3ccc(Br)cc3)c2)nc2ccccc2c1=O	93.6%
CS(=O)(=O)c1ccc2c(c1)c1c(n2C(=O)c2ccc(Cl)cc2)CCCC1	46.2%
COc1ccc([C@H]2[C@H](O)C(=O)N2c2cc(OC)c(OC)c(OC)c2)cc1O	26.7%
Cc1occc1-c1nc2s/c(=C\c3cn(-c4ccccc4)nc3-c3ccccc3)c(=O)n2n1	-96.2% (active)
COc1cc2c3c(n(CCCNC4CCCCC4)c(=O)c2cc1OC)-c1cc2c(cc1C3=O)OCO2	-30.9% (active)
COc1ccc(-c2no[n+]([O-])c2Nc2ccccc2Br)cc1	85.4%
C/C(Cc1ccc(Cl)cc1)=C(/c1ccccc1)c1ccc(OCCN)cc1	98.3%
COc1cnc2c(c1)C(=O)c1c-2n(CCCNCC2CC2)c(=O)c2cc(F)ccc12	10.3%
COc1cnc2c(c1)C(=O)c1c-2n(CCCn2ccnc2)c(=O)c2cc(OC)c(OC)cc12	-20.6% (active)
C=CCn1c(SCC(=O)Nc2cccc(C(=O)/C=C/c3ccccc3)c2)nc2ccccc2c1=O	87.6%
COc1cc2c3c(n(CCCN4CCCC4)c(=O)c2cc1OC)-c1cc2c(cc1C3=O)OCO2	-70.9% (active)
N#C/C(=C\c1ccc(-c2ccc(F)cc2)o1)C(=O)Nc1ncc(Cc2ccc(Cl)cc2Cl)s1	-1.72% (active)
Cc1ccc(-c2nnc3sc(C4=Cc5ccccc5OC=C4)nn23)cc1	109%
